Values without a mark were called inactive. Results filed as inconclusive are left out. Calls of active or inactive are those of the source. Unless noted, calls follow the shape of the dose curve; as a rule, active = well fitted curve in the direction sought with a large enough effect in the repeat runs; inconclusive = weak or mixed curves; inactive = no such curve, though single readings can be large; an effect the other way counts as inactive or inconclusive.

The values that follow come from PubChem BioAssay (Tox21).

A short description of test [1]: qHTS assay to identify small molecule agonists of the estrogen receptor alpha (ER-alpha) signaling pathway in the presence of an antagonist - cell viability counter screen (AID 1259386).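 Also: series mostly up to about 92 µM; cells exposed to compounds for 22 h at 37 °C before the viability read; nearly all actives have a fitted effect of over 30% in size.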 In a few lines:
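Steps: 5-day stripped-FBS culture; seed and incubate 24hr; add ICI-182,780 (10.0nM final); pin 15-point compound titration; incubate 22hr at 37C; add CellTiter-Fluor at 21hr; read fluorescence.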

Test [2] addresses Progesterone receptor (Homo sapiens) (UniProt P06401). As to the kind of experiment: qHTS assay to identify small molecule agonists of the progesterone receptor (PR) signaling pathway (AID 1346784; calls by dose curve; also: nearly all actives have a fitted effect of over 30% in size). The essentials: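 Seed PR-UAS-bla HEK 293T cells (2% charcoal-stripped FBS), incubate 6 hr at 37C; add compounds in DMSO, 16 hr at 37C; add LiveBLAzer B/G substrate, 2 hr RT; read fluorescence intensity.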
A general note: qHTS replaces the single test concentration by a dilution series.

Test [3] shares this target. The experiment in a line: qHTS assay to identify small molecule antagonists of the progesterone receptor (PR) signaling pathway (AID 1346795; active = well fitted inhibition curve with a large enough effect in the signal ratio in the repeat runs, not every such curve was filed as active; the % refers to the signal ratio). The essentials:
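Screening used a GripTite HEK293T line with PR-responsive UAS-beta-lactamase. Cells were challenged with compound in the presence of 1 nM R5020 final for 16 hr at 37C; B/G FRET substrate, 2 hr room temperature, fluorescence.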

Test [4] in a line: qHTS assay to identify small molecule antagonists of the progesterone receptor (PR) signaling pathway - cell viability counter screen (AID 1346798). Also: series mostly up to about 92 µM; nearly all actives have a fitted effect of over 50% in size. In a few lines: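 Measures cytotoxicity in parallel with the PR antagonist reporter read: HEK293T PR-UAS-bla cells get compound and R5020 for 16 hr, and remaining viable cells are quantified by CellTiter-Glo luminescence.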
The nature of test [5]: qHTS assay to identify small molecule agonists of the progesterone receptor (PR) signaling pathway - cell viability counter screen (AID 1346799; calls by dose curve; also: nearly all actives have a fitted effect of over 45% in size). The essentials: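 Using the same plates as the PR reporter screen, HEK293T PR-UAS-bla cells received compounds for 16 hr at 37C and were then lysed with CellTiter-Glo; luminescence was read 30 min later at room temperature.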
The nature of test [6]: qHTS assay to identify small molecule antagonists of the TGF-beta/Smad signaling pathway - cell viability counter screen (AID 1346824). Also: nearly all actives have a fitted effect of over 50% in size. In a few lines:
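Cytotoxicity counter-screen run in the same wells as the beta-lactamase Smad reporter read: CellTiter-Glo luminescence after 30 min at room temperature. HEK 293T SBE-bla cells had 5 hr compound exposure at 37 C with TGF-beta1 (0.25 ng/mL stock).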

Test [7] in a line: qHTS assay to identify small molecule agonists of the TGF-beta/Smad signaling pathway - cell viability counter screen (AID 1346829). Also: top concentration of the series differs between compounds; nearly all actives have a fitted effect of over 45% in size. The essentials:
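Here the cytotoxicity of library compounds is measured in SBE-bla HEK 293T cells treated for 5 hr, using CellTiter-Glo added to wells already read for the beta-lactamase reporter.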

The nature of test [8]: qHTS assay to identify small molecule agonists of the TGF-beta/Smad signaling pathway (AID 1346859; active = well fitted activation curve with a large enough effect in the signal ratio in the repeat runs, not every such curve was filed as active; the % refers to the signal ratio; also: series mostly up to about 77 µM). The essentials: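 Beta-lactamase reporter activity downstream of Smad binding elements was measured in stably transfected HEK 293T cells; compounds were incubated for 5 hr, substrate for 2 hr at room temperature.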
Test [9] has as its target Thyrotropin-releasing hormone receptor (Homo sapiens) (UniProt P34981). The experiment in a line: qHTS assay to identify small molecule antagonists of the thyrotropin-releasing hormone receptor (TRHR) signaling pathway (AID 1346877; active = well fitted inhibition curve with a large enough effect in the repeat runs, not every such curve was filed as active; also: series mostly up to about 51 µM). The essentials: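 Human TRHR in HEK293 cells; inhibition of the intracellular calcium rise triggered by 1 nM TRH was followed by fluorescence over 3 min. Compounds were run at 15 concentrations, three replicates each.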

The target is the same in test [10]. The experiment in a line: qHTS assay to identify small molecule agonists of the thyrotropin-releasing hormone receptor (TRHR) signaling pathway (AID 1346891; calls by dose curve;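 also: HEK293 cells expressing TRHR with calcium dye readout; series mostly up to about 58 µM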). The essentials: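 Overnight-plated (18 h, 37 °C, 5% CO2) TRHR-Hek293 cells; 2 h calcium dye at 37 °C; compound in DMSO; 3-min kinetic fluorescence read.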
A short description of test [11]: Human pregnane X receptor (PXR) small molecule agonists, qHTS cell viability counter screen (AID 1346977). Also: nearly all actives have a fitted effect of over 50% in size. In a few lines: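 After a 5hr pre-incubation, PXR-Luc HepG2 cells received compounds plus positive control in DMSO and were kept 24hr at 37C. Cell viability was quantified by fluorescence from CellTiter-Fluor added for the final hour.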
Test [12] in a line: Caspase-3/7 induction in HepG2 cells by small molecules, qHTS assay (AID 1346978). Also: nearly all actives have a fitted effect of over 15% in size. In a few lines:
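Caspase-3/7 induction was measured by Caspase-Glo 3/7 luminescence (30 min, room temperature) after a 17 hr compound exposure of wild-type HepG2 cells seeded at 2,000 per well and pre-incubated 5 hr.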

A short description of test [13]: Caspase-3/7 induction in CHO-K1 cells by small molecules, qHTS cell viability counter screen (AID 1346979). Also: nearly all actives have a fitted effect of over 35% in size. In a few lines:
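Multiplexed with Caspase-Glo 3/7 in CHO-K1 cells, this counter screen added CellTiter-Fluor after 16hr of compound exposure and recorded fluorescence 1hr later.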

The nature of test [14]: Caspase-3/7 induction in CHO-K1 cells by small molecules, qHTS assay (AID 1346980). Also: nearly all actives have a fitted effect of over 15% in size. The essentials:
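Luminescent Caspase-Glo 3/7 read (30min, room temperature) quantified apoptosis induction. Cells were wild-type CHO-K1, treated with compound for 17hr at 37 C and 5% CO2.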

A short description of test [15]: Caspase-3/7 induction in HepG2 cells by small molecules, qHTS cell viability counter screen (AID 1346981). Also: series mostly up to about 92 µM; nearly all actives have a fitted effect of over 30% in size. The essentials: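 The parent HepG2 line is plated at 2,000 cells per well and rested 5 hr before compound pinning from DMSO stocks. Following a 16-hr treatment at 37 C, a fluorogenic live-cell substrate (CellTiter-Fluor) reports viability after 1 hr.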
Test [16] concerns the target Nuclear receptor subfamily 1 group I member 2 (Homo sapiens) (UniProt O75469). As to the kind of experiment: Human pregnane X receptor (PXR) small molecule agonists, qHTS assay (AID 1346982). Also: nearly all actives have a fitted effect of over 35% in size. Also: potency is read from the fitted curve at half-maximal effect. In a few lines:
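After plating in 5% charcoal-stripped FBS and a 5 hr rest, PXR-Luc HepG2 cells received compounds in DMSO. Following 24 hr at 37 C, ONE-Glo was added and light output read.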

Test [17] concerns the target Nuclear receptor subfamily 1 group I member 2 (Rattus norvegicus) (UniProt Q9R1A7). As to the kind of experiment: Rat pregnane X receptor (rPXR) activation by small molecules, qHTS assay (AID 1346983). Also: nearly all actives have a fitted effect of over 20% in size. Conditions: rPXR luciferase reporter cells, One-Glo luminescence, 24 h; max activation: stronger effect = higher value. The essentials: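 Luminescent readout (One-Glo luciferase, 30 min room temperature) followed 24 hr compound treatment at 37 C of rPXR cells plated 2,000 per well and preincubated 5hr; qHTS format with compounds delivered in DMSO.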

Test [18] concerns the target Nuclear receptor subfamily 1 group I member 2 (Homo sapiens) (UniProt O75469). The experiment in a line: CYP3A4 induction through human pregnane X receptor (PXR) by small molecules, qHTS assay (AID 1346984). Also: nearly all actives have a fitted effect of over 40% in size. In a few lines: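 Human PXR activation is tracked via CYP3A4 promoter-luciferase in DPX-2 (HepG2) cells. Compounds treat cells for 24hr at 37C, and luminescence is read after One-Glo.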

Test [19] shares this target. The experiment in a line: Human pregnane X receptor (PXR) activation by small molecules, qHTS assay (AID 1346985). Also: nearly all actives have a fitted effect of over 40% in size. The essentials:
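DPX-2 cells (HepG2 co-transfected with a PXR response element and a CYP3A4-promoter luciferase construct) were seeded at 2,000 per well, rested 5 hr at 37C, then exposed to DMSO-dissolved compounds for 24 hr. Activation was read as luciferase luminescence.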

For test [20], the target named is Cytochrome P450 2D6 (Homo sapiens) (UniProt P10635). The experiment in a line: Cytochrome P450 Family 2 Subfamily D Member 6 (CYP2D6) small molecule antagonists: luciferase reporter qHTS assay (AID 1671196). Also: nearly all actives have a fitted effect of over 50% in size. Also: potency is read from the fitted curve at half-maximal effect. The essentials:
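Quantitative HTS of Tox21 chemicals against CYP2D6 using a luminescent proluciferin substrate. After NADPH addition, 1 h room-temperature reaction; luminescence recorded 20 min post detection reagent.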
(A reporter such as luciferase makes a cellular process visible.)
% is scaled to controls: 0 for no effect and ±100 for the full control effect.

Sequence of Thyrotropin-releasing hormone receptor (Homo sapiens) (P34981 whole entry, looked up): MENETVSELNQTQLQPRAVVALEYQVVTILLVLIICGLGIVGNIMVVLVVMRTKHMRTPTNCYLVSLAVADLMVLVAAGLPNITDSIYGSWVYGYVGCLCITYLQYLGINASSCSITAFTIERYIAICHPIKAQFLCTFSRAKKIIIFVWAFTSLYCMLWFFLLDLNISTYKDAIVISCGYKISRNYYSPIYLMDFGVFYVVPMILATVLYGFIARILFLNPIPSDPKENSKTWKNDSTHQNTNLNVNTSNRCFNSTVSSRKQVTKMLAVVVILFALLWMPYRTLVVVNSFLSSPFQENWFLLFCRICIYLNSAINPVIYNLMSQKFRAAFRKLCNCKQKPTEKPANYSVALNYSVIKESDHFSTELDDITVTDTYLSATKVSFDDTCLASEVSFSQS
Sequence of Nuclear receptor subfamily 1 group I member 2 (Homo sapiens) (O75469 whole entry, looked up): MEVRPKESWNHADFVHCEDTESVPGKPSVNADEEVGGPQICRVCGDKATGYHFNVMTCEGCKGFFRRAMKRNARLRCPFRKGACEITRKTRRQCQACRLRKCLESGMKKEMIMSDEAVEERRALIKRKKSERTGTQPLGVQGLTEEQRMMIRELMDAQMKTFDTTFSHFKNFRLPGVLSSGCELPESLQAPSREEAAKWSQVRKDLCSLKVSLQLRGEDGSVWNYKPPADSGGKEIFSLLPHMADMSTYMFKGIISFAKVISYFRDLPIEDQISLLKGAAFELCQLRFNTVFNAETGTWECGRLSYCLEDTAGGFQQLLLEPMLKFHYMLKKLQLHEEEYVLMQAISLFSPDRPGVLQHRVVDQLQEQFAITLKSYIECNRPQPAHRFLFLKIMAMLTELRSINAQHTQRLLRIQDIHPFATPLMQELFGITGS
Sequence of Nuclear receptor subfamily 1 group I member 2 (Rattus norvegicus) (Q9R1A7 whole entry, looked up): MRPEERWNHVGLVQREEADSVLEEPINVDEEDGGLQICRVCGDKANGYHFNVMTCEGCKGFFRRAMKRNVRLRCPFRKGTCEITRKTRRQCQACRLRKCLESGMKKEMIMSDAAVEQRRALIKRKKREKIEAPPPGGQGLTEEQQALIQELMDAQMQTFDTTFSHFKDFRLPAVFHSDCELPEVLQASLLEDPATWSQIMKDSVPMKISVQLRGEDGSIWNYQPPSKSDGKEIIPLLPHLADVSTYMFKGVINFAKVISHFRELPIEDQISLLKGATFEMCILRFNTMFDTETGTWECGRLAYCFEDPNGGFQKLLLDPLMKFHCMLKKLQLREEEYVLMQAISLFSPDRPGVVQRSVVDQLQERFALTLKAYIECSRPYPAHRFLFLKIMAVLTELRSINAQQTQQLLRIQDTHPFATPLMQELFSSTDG
Sequence of Progesterone receptor (Homo sapiens) (P06401 whole entry, looked up): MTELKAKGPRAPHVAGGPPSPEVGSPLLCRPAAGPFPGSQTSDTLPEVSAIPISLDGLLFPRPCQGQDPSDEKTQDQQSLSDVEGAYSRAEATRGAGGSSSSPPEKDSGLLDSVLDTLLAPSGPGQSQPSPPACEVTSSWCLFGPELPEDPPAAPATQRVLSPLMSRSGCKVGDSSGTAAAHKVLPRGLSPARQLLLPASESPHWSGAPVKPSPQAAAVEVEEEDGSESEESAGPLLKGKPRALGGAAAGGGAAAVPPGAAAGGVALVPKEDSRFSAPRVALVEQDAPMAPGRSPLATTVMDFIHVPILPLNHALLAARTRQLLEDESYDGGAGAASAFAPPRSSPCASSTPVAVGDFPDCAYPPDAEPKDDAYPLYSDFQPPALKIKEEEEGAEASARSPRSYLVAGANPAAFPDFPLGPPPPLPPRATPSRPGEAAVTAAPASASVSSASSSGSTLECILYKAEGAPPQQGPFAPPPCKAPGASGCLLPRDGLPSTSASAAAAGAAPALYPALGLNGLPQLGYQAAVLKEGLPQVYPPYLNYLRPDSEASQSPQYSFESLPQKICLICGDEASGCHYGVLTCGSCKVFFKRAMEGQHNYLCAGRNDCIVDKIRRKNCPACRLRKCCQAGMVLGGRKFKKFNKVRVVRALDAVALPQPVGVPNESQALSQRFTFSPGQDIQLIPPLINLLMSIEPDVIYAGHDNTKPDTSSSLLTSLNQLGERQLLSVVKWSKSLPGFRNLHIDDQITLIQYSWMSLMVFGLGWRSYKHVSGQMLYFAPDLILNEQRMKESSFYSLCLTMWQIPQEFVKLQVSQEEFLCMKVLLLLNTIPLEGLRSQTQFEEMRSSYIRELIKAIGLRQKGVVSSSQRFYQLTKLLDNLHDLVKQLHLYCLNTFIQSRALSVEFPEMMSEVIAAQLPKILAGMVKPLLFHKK
Sequence of Cytochrome P450 2D6 (Homo sapiens) (P10635 whole entry, looked up): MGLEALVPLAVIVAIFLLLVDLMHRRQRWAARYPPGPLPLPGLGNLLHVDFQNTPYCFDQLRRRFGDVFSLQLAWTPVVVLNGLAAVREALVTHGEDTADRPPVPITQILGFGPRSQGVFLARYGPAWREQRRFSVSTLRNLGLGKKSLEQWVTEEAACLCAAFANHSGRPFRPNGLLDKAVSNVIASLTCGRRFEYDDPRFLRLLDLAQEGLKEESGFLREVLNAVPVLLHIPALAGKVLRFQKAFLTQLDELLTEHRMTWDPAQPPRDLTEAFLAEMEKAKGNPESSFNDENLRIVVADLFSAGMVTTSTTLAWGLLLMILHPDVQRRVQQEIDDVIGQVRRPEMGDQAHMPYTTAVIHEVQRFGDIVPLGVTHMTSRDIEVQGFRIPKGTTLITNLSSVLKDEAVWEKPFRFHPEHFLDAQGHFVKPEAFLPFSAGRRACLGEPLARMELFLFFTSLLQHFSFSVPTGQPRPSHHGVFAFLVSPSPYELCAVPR

As to `CC[N+](CC)(CCNC(=O)C(=O)NCC[N+](CC)(CC)Cc1ccccc1Cl)Cc1ccccc1Cl`, the Potency entry in [1], in test [2], in test [3], in [4], in test [5] and in test [6] was “inactive” each time. Further, the Potency result in [7], in [8], in [10], in [11], in [12] and in test [13] was “inactive” throughout. Also, the Potency result in test [14], in test [15], in test [16], in test [18] and in [19] was “inactive” throughout. Further, the call in [9] was inactive. Also, the max activation in test [17] is -3.21%. Besides, in test [20], the Potency is 15.5 µM (active).

Take `CC1CC(C)C(=O)C1=O` (stereo not drawn): the Potency result in test [1], in test [2], in test [3], in test [4], in test [5] and in test [6] was “inactive” each time. Also, the Potency entry in test [7], in test [8], in test [10], in [11], in test [12] and in [14] was “inactive” each time. Moreover, the Potency result in [15] and in test [16] was “inactive” each time. In [9], the outcome was inactive.

`O=C1NC(=O)c2cc([N+](=O)[O-])ccc21`: the Potency result in [1], in test [2], in test [3], in test [4], in test [5] and in [6] was “inactive” throughout. Also, the Potency entry in test [7], in test [8], in test [10], in [11], in [12] and in test [13] was “inactive” in each case. Besides, the Potency entry in test [14] and in test [15] was “inactive” in each case. For the same compound, the call in [9] was inactive. In addition, the results for the Potency in test [16] and in test [20] were 61.6 µM (active) and 63.8 µM (active), respectively.

In the case of `C=Cc1ccc(S(=O)(=O)O)cc1`, the Potency entry in test [1], in [2], in test [3], in [4], in test [5] and in test [6] was “inactive” in each case. For the same compound, the Potency entry in test [7], in test [8], in [10], in [11], in test [12] and in test [14] was “inactive” each time. The Potency result in test [15], in test [18] and in test [19] was “inactive” in each case. For the same compound, in test [9], the result was inactive. Besides, in test [16], the Potency is 38.6 µM (active). Further, in [17], the max activation is -2.52%.

Turning to `CC(C)C=O`, the Potency result in test [1], in [2], in [3], in [4], in test [5] and in test [6] was “inactive” each time. The Potency entry in test [7], in test [8], in test [10], in test [11], in test [12] and in test [13] was “inactive” each time. For the same compound, the Potency entry in test [14] and in [15] was “inactive” each time. Moreover, the call in [9] was inactive.

On to `O[C@@H]1CO[C@H]2[C@@H]1OC[C@@H]2O`, for which the Potency result in test [1], in test [2], in [3], in [4], in test [5] and in [6] was “inactive” throughout. Moreover, the Potency result in test [7], in test [8], in test [10], in [11], in [12] and in test [13] was “inactive” in each case. Besides, the Potency result in test [14], in test [15], in test [16], in test [18], in test [19] and in test [20] was “inactive” each time. Further, in [9], the result was inactive. In test [17], the max activation is -1.59%.

`O=C(O)c1ccc(OCCCOc2ccc(C(=O)O)cc2)cc1`: the Potency result in [1], in test [2], in test [3], in test [4], in test [5] and in test [6] was “inactive” each time. For the same compound, the Potency result in [7], in test [8], in test [10], in [11], in test [12] and in [13] was “inactive” each time. Also, the Potency result in [15], in test [16], in [18] and in test [19] was “inactive” in each case. In addition, in test [9], the call was inactive. Besides, in test [17], the max activation was -2.11%.
